{"source": "PubChem BioAssay (Tox21)", "note": "Results filed as inconclusive are left out. Some structures have more than one record in an assay (separate samples or runs), and their calls can disagree. Calls of active or inactive are those of the source. Calls follow the shape of the full dose curve. % is scaled to controls: 0 for no effect and ±100 for the full control effect; potency is read from the fitted curve at half-maximal effect."}
{"molecular_target": "Acetylcholinesterase (Homo sapiens) (UniProt P22303)", "sequence (P22303 whole entry, looked up)": "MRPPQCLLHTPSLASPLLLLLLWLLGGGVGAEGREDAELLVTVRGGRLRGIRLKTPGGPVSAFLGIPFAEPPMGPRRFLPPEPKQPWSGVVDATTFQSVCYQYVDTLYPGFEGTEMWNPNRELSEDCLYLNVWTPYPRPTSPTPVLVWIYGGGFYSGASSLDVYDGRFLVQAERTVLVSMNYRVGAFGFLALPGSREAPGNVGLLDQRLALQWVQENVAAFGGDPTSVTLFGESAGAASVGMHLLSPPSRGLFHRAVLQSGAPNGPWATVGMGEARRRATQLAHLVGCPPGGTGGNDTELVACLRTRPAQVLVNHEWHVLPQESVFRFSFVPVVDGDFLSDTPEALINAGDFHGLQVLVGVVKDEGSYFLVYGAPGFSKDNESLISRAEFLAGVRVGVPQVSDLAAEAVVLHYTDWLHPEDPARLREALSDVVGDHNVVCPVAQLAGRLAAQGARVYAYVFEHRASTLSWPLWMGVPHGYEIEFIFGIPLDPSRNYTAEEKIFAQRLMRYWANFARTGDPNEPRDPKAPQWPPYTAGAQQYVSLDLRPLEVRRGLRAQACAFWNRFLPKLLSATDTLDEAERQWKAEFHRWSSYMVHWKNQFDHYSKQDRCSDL", "assay": "Acetylcholinesterase (AChE) small molecule antagonists: colormetric cell-based qHTS assay (AID 1347395); also: nearly all actives have a fitted effect of over 30% in size", "conditions": "SH-SY5Y cells AChE activity, colorimetric (Ellman); series mostly up to 115 µM; activity, negative = inhibition: at the top concentration", "how_it_was_run": "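Neuroblastoma line SH-SY5Y supplied the enzyme; cells were preincubated with compound for 30 min at 37 C and 5% CO2. Acetylthiocholine with DTNB was then added for 90 min at 37 C, and thiocholine was measured by colour.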"}
{"smiles": "O[C@@H](COc1cccc2ncccc12)CN1CCN(C2c3ccccc3[C@@H]3[C@H](c4ccccc42)C3(F)F)CC1", "note": "(stereo not given in full)", "activity, negative = inhibition": "-1.01% [at 52.9 µM] (inactive)"}
{"smiles": "CCN(CC)CC(=O)Oc1ccc(NC(C)=O)cc1", "activity, negative = inhibition": "2.96% [at 52.9 µM] (inactive)"}
{"smiles": "CNC(=O)c1cc(Oc2ccc(NC(=O)Nc3ccc(Cl)c(C(F)(F)F)c3)cc2)ccn1", "activity, negative = inhibition": "0.996% [at 52.9 µM] (inactive)"}
{"smiles": "NC(=O)c1cnccn1", "Potency": "inactive"}
{"smiles": "NS(=O)(=O)c1cc2c(cc1Cl)NCNS2(=O)=O", "activity, negative = inhibition": "-3.95% [at 52.9 µM] (inactive)"}
{"smiles": "ICCc1ccccc1", "activity, negative = inhibition": "-3.34% (inactive)"}
{"smiles": "C[C@H](CCC(=O)O)[C@H]1CC[C@H]2[C@@H]3CC[C@@H]4C[C@H](O)CC[C@]4(C)[C@H]3CC[C@]12C", "Potency": "inactive"}
{"smiles": "CCCCCCCCC=O", "activity, negative = inhibition": "1.04% (inactive)"}
{"smiles": "CCC(=O)O[C@H]1[C@H](O[C@@H]2[C@@H](C)[C@H](O[C@H]3C[C@@](C)(OC)[C@@H](O)[C@H](C)O3)[C@@H](C)C(=O)O[C@H](CC)[C@@](C)(O)[C@H](O)[C@@H](C)C(=O)[C@H](C)C[C@@]2(C)O)O[C@H](C)C[C@@H]1N(C)C", "Potency": "inactive"}
{"smiles": "Cc1cc(O)c(Cl)cc1C", "activity, negative = inhibition": "-4.83% (inactive)"}
{"smiles": "CCCCC(CC)COC(=O)CCCCCCCCC(=O)OCC(CC)CCCC", "note": "(stereo not given)", "activity, negative = inhibition": "-3.47% (inactive)"}
{"smiles": "CCCCCCCCCCCC[N+](C)(C)CC(=O)[O-]", "activity, negative = inhibition": "2.1% (inactive)"}
{"smiles": "CC(=O)Nc1ccc(OCC(O)CNC(C)C)cc1", "note": "(stereo not given)", "activity, negative = inhibition": "-2.64% [at 52.9 µM] (inactive)"}
{"smiles": "CCC(C)(O)CCCC(C)C", "note": "(stereo not given)", "Potency": "inactive"}
{"smiles": "CCC(C)C=O", "note": "(stereo not given)", "Potency": "inactive"}
{"smiles": "CCCC1CCC(=O)O1", "note": "(stereo not given)", "activity, negative = inhibition": "0.687% (inactive)"}
{"smiles": "CCOC(=O)C1=C(C)NC(C)=C(C(=O)OCC)C1c1ccccc1/C=C/C(=O)OC(C)(C)C", "activity, negative = inhibition": "2.02% [at 52.9 µM] (inactive)"}
{"smiles": "CCCCS(=O)(=O)N[C@@H](Cc1ccc(OCCCCC2CCNCC2)cc1)C(=O)O", "activity, negative = inhibition": "-7.02% [at 52.9 µM] (inactive)"}
{"smiles": "CC(C)OC(=O)C(O)(CC(=O)O)CC(=O)O", "activity, negative = inhibition": "0.402% (inactive)"}
{"smiles": "COCC(C)N", "note": "(stereo not given)", "Potency": "inactive"}
{"smiles": "CC(CO)Oc1ccccc1", "note": "(stereo not given)", "activity, negative = inhibition": "0.5% (inactive)"}
{"smiles": "CCCCCCCCCCn1cc[n+](CCCCCCCCCC)c1C", "Potency": "79.8 µM (active)"}
{"smiles": "CC(C)=CCC/C(C)=C/CC/C(C)=C/C(=O)OCC(=O)[C@@]1(O)CC[C@H]2[C@@H]3CCC4=CC(=O)C=C[C@]4(C)[C@H]3[C@@H](O)C[C@@]21C", "activity, negative = inhibition": "-1.06% [at 52.9 µM] (inactive)"}
{"smiles": "CCOc1ccccc1C(N)=O", "Potency": "inactive"}
{"smiles": "CC(C)CCCCCCOC(=O)C1CCCCC1C(=O)OCCCCCCC(C)C", "note": "(stereo not given)", "activity, negative = inhibition": "0% (inactive)"}
{"smiles": "O=C(CO)[C@@H](O)[C@H](O)[C@H](O)CO", "activity, negative = inhibition": "0.511% (inactive)"}
{"smiles": "O=c1c(-c2ccc(O)cc2)coc2cc(O)cc(O)c12", "Potency": "inactive"}
{"smiles": "Cc1oc(C)c(C(=O)Nc2ccccc2)c1C", "activity, negative = inhibition": "3.54% (inactive)"}
{"smiles": "CCCCC(CC)COC(=O)c1ccc(O)cc1", "note": "(stereo not given)", "Potency": "inactive"}
{"smiles": "CCCCCC1C(=O)CCC1CC(=O)OC", "note": "(stereo not given)", "Potency": "inactive"}
{"smiles": "Cc1sccc1Br", "activity, negative = inhibition": "-2.22% [at 52.9 µM] (inactive)"}
{"smiles": "CC(CC(=O)O)CC(C)(C)C", "note": "(stereo not given)", "activity, negative = inhibition": "3.26% (inactive)"}
{"smiles": "COc1ccc(OC(F)(F)F)cc1CN[C@H]1CCCN[C@H]1c1ccccc1", "activity, negative = inhibition": "0% (inactive)"}
{"smiles": "CCOC(=O)C1=NOC(c2ccccc2)(c2ccccc2)C1", "activity, negative = inhibition": "-1.37% (inactive)"}
{"smiles": "O=c1[nH]c(=O)c2cn[nH]c2[nH]1", "activity, negative = inhibition": "10.9% (inactive)"}
{"smiles": "OCCc1ccccn1", "activity, negative = inhibition": "-2.32% (inactive)"}
{"smiles": "CCCCCCC(CCCCCCCCCCC(=O)OCC(COC(C)=O)OC(C)=O)OC(C)=O", "note": "(stereo not given)", "activity, negative = inhibition": "-3.65% [at 52.9 µM] (inactive)"}
{"smiles": "CN1CCC(=C2c3ccccc3CCc3cccnc32)CC1", "activity, negative = inhibition": "-4.48% [at 52.9 µM] (inactive)"}
{"smiles": "Cc1ccc(O)c(C(C)(C)C)c1", "Potency": "inactive"}
{"smiles": "O=C1OC2(c3ccccc31)c1cc(I)c(O)c(I)c1Oc1c2cc(I)c(O)c1I", "Potency": "36 µM (active) and inactive"}
